In PubChem BioAssay one finds composite z-score and z-score data, which are given here for 4 molecules.

Molecules are shown by their SMILES. Calls of active or inactive are those of the source. Unless noted, no rule for the calls is given here.

The subject of assay [1] is Wnt5a (protein binding on small-molecule microarray). The assay is described as follows: Wnt5a binders on small-molecule microarray, primary screen, biophysical, 635/667 nm fluorescence (AID 1142).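 Also: fluorescence read at 667 nm with signal to noise per printed feature.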 Particulars: 635 nm fluorescence, higher = more signal.
A short description of assay [2]: cell viability in Huh7 cells, primary screen, cytotoxicity control for HCV replication inhibitor project, CellTiter-Glo luminescence, basal, 48 h (AID 1143).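 Also: Huh7 hepatoma cells carrying a hepatitis C replication reporter with no stimulus; test concentration not given here.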 Particulars: Huh7 HCV replicon, higher = more signal, called active from +8 up or from −8 down.
Assay [3] can be described thus: P. aeruginosa biofilm formation inhibitors, primary screen, PAO1 strain, BacTiter-Glo luminescence, LB-PBS (AID 1144). Particulars: 12 h, higher = more signal.
Assay [4] can be described thus: CREB reporter modulators without forskolin, primary screen, cell-based, PC12, CRE-LacZ reporter, unstimulated (AID 1145). Particulars: no forskolin, luminescence, 4.5 h, higher = more signal, called active from +8 up or from −8 down.
A short description of assay [5]: CREB reporter modulators under forskolin, primary screen, cell-based, PC12, CRE-LacZ reporter, forskolin-stimulated (AID 1146).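 Also: PC12 cells with 6xCRE LacZ reporter stimulated by forskolin 10 µM; beta-galactosidase reporter signal reflecting CREB driven transcription.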 Particulars: luminescence, 4.5 h, higher = more signal, called active from +8 up or from −8 down.
For assay [6], the target named is Streptavidin (Streptomyces avidinii) (UniProt P22629). The assay is described as follows: streptavidin binders on small-molecule microarray, primary screen, artefact control for SMM compound annotation, biophysical, 635/667 nm fluorescence (AID 1147).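 Also: signal reflects streptavidin binding to arrayed compounds as a control protein.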 Particulars: streptavidin binding, higher = more signal.
Chain of Streptavidin (Streptomyces avidinii) (P22629 whole entry, looked up): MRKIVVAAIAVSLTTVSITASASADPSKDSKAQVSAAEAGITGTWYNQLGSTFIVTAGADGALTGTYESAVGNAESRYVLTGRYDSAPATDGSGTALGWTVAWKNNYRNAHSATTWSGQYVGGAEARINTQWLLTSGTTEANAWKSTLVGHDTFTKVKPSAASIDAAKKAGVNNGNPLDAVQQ
The nature of assay [7]: small-molecule binders of probe aInhba, primary screen, biochemical, small-molecule microarray, 635/667 nm fluorescence (AID 1148).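 Also: score merges 667nm spot fluorescence with signal-to-noise for antibody binding to printed compounds.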 Particulars: higher = more signal.
Assay [8] has as its target Torsin-1A (Homo sapiens) (UniProt O14656). The experiment in a line: torsin A binders from cell lysate, primary screen, small-molecule microarray, wild-type, 635/667 nm (AID 1149). Particulars: COS7 hTOR1A-WT lysate, 635 nm fluorescence, higher = more signal.
The target is the same in assay [9]. The experiment in a line: small-molecule binders of mutant TOR1A in lysate, primary screen, cell lysate, small-molecule microarray, COS7 lysate, 635/667 nm fluorescence (AID 1150).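 Also: score pools 667 nm emission and signal to noise measuring lysate protein binding.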 Particulars: COS7 hTOR1A mutant lysate, 635 nm fluorescence, higher = more signal.
Assay [10] deals with Sonic hedgehog protein (Shh). The experiment in a line: small-molecule binders of Shh protein, primary screen, biochemical, small-molecule microarray, 635/667 nm fluorescence (AID 1151).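 Also: Shh protein binding to compounds spotted on small-molecule microarray slides; score combines spot fluorescence intensity with signal-to-noise across triplicate slides.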 Particulars: small-molecule microarray binding, 635 nm fluorescence; higher = more signal.
A short description of assay [11]: E. coli DRC41 culture turbidity changes, primary screen, E. coli filamentation inducer project, strain DRC41, OD650, 48 h (AID 1152).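 Also: E. coli MC1000 strain DRC41 lacking acrAB efflux pump and sulA.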 Particulars: E. coli DRC41 (acrAB sulA), higher = more signal, called active from +8 up or from −8 down.
Assay [12] is described as follows: small-molecule binders of probe aLefty1, primary screen, biochemical, small-molecule microarray, 635/667 nm fluorescence (AID 1153).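 Also: score merges spot fluorescence with signal-to-noise ratio from the scanned slide images.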 Particulars: higher = more signal.
Assay [13] in a line: PSAC antagonists in infected red cells, primary screen, cell-based, P. falciparum Indochina, OD700, 1 h (AID 1154). Particulars: P. falciparum Indochina infected RBC osmotic lysis, higher = more signal, called active from +8 up or from −8 down.
The nature of assay [14]: PSAC antagonists in infected red cells, primary screen, cell-based, P. falciparum Indochina, OD700, 2 h (AID 1155).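 Also: lysis reports solute entry through the parasite surface anion channel PSAC; channel blockers reduce lysis of infected cells.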 Particulars: P. falciparum Indochina infected erythrocytes, osmotic lysis OD700; higher = more signal, called active from +8 up or from −8 down.
Assay [15] can be described thus: osmotic lysis modulators in infected erythrocytes, primary screen, PSAC antagonist project, cell-based, P. falciparum Indochina, OD700, 3 h (AID 1156). Particulars: higher = more signal, called active from +8 up or from −8 down.
Assay [16] in a line: PSAC antagonists in infected red cells, primary screen, cell-based, P. falciparum Indochina, OD700, 18 h (AID 1157). Particulars: P. falciparum Indochina infected erythrocytes, osmotic lysis OD700, 18 h; higher = more signal, called active from +8 up or from −8 down.
Assay [17] is described as follows: modulators of S6 phosphorylation in cells, primary screen, cell-based, A549, cytoblot, luminescence, serum-stimulated (AID 1158).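 Also: serum-stimulated A549 lung adenocarcinoma cells; signal is phosphorylated S6 detected by cytoblot immunostaining with HRP secondary.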 Particulars: A549 phospho-S6 cytoblot, 5 h, higher = more signal.
Assay [18] concerns the target NADPH oxidase 2 (Homo sapiens) (UniProt P04839). The assay is described as follows: NOX2-dependent H2O2 signal modulators, primary screen, NOX inhibitor project, cell-based, HEK293-NOX2, PMA-stimulated, Amplex Red fluorescence (AID 1159). Also: test concentration not given here. Particulars: 45 min, higher = more signal, called active from +8 up or from −8 down.
For assay [19], the target named is NADPH oxidase 4 (Homo sapiens) (UniProt Q9NPH5). The experiment in a line: NOX4-dependent H2O2 signal modulators, primary screen, NOX inhibitor project, cell-based, HEK293-NOX4, tetracycline-induced, Amplex Red fluorescence (AID 1160). Particulars: 45 min, higher = more signal, called active from +8 up or from −8 down.
Chain of NADPH oxidase 4 (Homo sapiens) (Q9NPH5 whole entry, looked up): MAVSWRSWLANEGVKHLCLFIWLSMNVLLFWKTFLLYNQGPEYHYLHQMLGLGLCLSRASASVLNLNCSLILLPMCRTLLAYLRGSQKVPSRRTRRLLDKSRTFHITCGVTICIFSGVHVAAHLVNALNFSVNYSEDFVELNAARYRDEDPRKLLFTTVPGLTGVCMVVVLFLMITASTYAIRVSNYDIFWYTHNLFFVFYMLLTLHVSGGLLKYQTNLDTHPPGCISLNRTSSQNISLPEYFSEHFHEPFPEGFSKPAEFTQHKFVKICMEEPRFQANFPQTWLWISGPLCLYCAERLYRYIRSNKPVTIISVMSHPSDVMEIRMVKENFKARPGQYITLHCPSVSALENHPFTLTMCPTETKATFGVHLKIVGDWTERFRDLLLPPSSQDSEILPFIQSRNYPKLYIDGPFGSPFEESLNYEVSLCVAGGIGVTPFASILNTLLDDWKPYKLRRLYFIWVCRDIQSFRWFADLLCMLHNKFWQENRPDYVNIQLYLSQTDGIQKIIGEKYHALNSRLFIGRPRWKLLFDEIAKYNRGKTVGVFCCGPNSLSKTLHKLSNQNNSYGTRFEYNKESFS
Assay [20] deals with NADPH oxidase 5 (Homo sapiens) (UniProt Q96PH1). The experiment in a line: NOX5-dependent H2O2 signal modulators, primary screen, NOX inhibitor project, cell-based, HEK293-NOX5, Amplex Red fluorescence (AID 1161). Particulars: HEK293-NOX5, ionomycin, 45 min, higher = more signal.
Chain of NADPH oxidase 5 (Homo sapiens) (Q96PH1 whole entry, looked up): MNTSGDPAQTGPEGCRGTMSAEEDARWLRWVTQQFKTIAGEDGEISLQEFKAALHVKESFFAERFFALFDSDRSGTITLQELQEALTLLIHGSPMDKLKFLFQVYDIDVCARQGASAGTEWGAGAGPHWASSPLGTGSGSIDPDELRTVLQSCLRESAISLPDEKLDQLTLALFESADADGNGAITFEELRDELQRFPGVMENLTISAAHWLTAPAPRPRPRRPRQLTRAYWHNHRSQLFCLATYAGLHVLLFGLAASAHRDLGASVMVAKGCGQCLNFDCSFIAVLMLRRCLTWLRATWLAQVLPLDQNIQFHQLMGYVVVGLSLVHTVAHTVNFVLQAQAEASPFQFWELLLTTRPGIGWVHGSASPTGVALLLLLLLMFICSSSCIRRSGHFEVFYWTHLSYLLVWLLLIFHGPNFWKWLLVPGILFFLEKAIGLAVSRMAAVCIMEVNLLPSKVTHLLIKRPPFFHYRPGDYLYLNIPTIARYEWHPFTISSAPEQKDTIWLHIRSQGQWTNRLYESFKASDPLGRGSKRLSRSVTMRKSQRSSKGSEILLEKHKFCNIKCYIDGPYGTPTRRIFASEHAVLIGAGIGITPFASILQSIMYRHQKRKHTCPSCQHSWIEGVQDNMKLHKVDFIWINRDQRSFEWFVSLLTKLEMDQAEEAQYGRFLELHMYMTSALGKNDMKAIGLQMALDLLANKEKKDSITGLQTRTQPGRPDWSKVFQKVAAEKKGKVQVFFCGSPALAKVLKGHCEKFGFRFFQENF

Chain of NADPH oxidase 2 (Homo sapiens) (P04839 whole entry, looked up): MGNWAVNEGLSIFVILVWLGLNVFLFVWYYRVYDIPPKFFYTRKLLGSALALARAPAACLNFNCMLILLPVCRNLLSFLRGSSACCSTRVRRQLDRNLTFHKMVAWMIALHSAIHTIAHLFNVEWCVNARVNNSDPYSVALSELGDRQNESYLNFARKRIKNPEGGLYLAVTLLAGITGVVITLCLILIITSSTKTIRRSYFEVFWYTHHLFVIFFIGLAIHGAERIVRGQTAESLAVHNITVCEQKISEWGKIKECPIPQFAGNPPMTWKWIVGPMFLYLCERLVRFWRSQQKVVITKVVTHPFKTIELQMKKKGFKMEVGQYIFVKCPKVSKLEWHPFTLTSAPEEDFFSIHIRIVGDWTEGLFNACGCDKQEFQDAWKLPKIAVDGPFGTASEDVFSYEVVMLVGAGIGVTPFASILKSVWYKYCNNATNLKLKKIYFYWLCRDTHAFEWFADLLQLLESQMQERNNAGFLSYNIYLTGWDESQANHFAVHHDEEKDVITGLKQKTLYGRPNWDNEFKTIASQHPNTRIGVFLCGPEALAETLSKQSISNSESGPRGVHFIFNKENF
Chain of Torsin-1A (Homo sapiens) (O14656 whole entry, looked up): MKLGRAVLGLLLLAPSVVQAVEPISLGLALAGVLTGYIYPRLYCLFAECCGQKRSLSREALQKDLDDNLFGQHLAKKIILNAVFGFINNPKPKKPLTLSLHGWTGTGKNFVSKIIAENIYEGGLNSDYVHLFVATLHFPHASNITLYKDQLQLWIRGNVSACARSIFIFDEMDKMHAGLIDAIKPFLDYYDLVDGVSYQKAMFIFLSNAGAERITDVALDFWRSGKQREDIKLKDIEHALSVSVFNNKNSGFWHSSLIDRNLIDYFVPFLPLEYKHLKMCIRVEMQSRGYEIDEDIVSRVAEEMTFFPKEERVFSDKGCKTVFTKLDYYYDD

For `CCCCCN1CC=CC23O[C@@H]4C=CCOC(=O)[C@@H]4[C@H]2C(=O)N(C(CO)C(C)C)[C@@H]3C1=O` (stereo not given in full), the composite z-score in assay [1] was -0.389; in assay [6] it was -0.263; in assay [7] it was 0.0013; in the assay with Torsin-1A (Homo sapiens) [8], -1.34; with Torsin-1A (Homo sapiens) [9], -1.38; in [10], 0.298. In assay [12], this molecule came in with a composite z-score of -0.0479. Besides, the z-score was -0.524 (inactive) in assay [2]; 0.921 (inactive) in assay [3]; -0.757 (inactive) in [4]; 0.371 (inactive) in [5]; 0.374 (inactive) in assay [11]; 0.901 (inactive) in [13]. Further, the z-score in assay [14] was 0.661 (inactive); in assay [15], 0.445 (inactive); in assay [16] it was 0.307 (inactive); in assay [17], -0.0997; in assay [18] it was 0.965 (inactive); in [19] it was 0.694 (inactive). The z-score in assay [20] was found to be 1.24.
With `C[C@H]1Cc2c(-c3ccccc3)nc3c(c2CO1)CN(CCOc1ccccc1)CC3`, the composite z-score in [1] was 0.379; in [6], 0.277; in assay [7] it was -0.0313; with Torsin-1A (Homo sapiens) [8], 0.132; with Torsin-1A (Homo sapiens) [9] it was 0.565; in assay [10], 1.17. In [12], this molecule registered a composite z-score of -0.199. In addition, the z-score in [2] was -0.239 (inactive); in [3], -0.888 (inactive); in assay [4] it was 2.92 (inactive); in [5], -1.46 (inactive); in assay [11] it was 0.503 (inactive); in assay [13] it was 1.65 (inactive). The z-score in [14] is 0.407 (inactive); in assay [15], 0.301 (inactive); in assay [16], 0.0748 (inactive); in assay [17], 0.426; in [18], 0.17 (inactive); in [19], -0.0187 (inactive). Also, the z-score in assay [20] is -0.605.
As for `C[C@@H](c1ccccc1)N1C(=O)[C@H]2[C@H]3[C@H](O)[C@H](O)CC(=NNC(=O)OCc4ccccc4)[C@H]3CC[C@H]2C1=O`, the composite z-score was 0.15 in [1]; 0.0456 in [6]; -0.317 in [7]; -0.184 in the assay with Torsin-1A (Homo sapiens) [8]; -0.289 with Torsin-1A (Homo sapiens) [9]; -0.108 in [10]. The molecule further came in with a composite z-score in assay [12] of 0.107. Also, the z-score in assay [2] was -0.0242 (inactive); in [3], 0.158 (inactive); in assay [4] it was 0.423 (inactive); in assay [5] it was -0.0874 (inactive); in assay [11], 0.645 (inactive); in assay [13], 3.27 (inactive). In addition, the z-score was 1.03 (inactive) in [14]; 0.0197 (inactive) in assay [15]; 0.0072 (inactive) in [16]; 0.296 in assay [17]; 0.982 (inactive) in assay [18]; 1.08 (inactive) in [19]. In addition, the z-score in assay [20] was found to be 0.412.
Consider `CCOC(=O)[C@H](Cc1ccccc1)NC(=O)CCC1CC(OC(=O)NCCc2ccc(F)cc2)CC2(CCCC(COC(=O)NCC(c3ccccc3)c3ccccc3)O2)O1` (stereo not given in full), for which the composite z-score in assay [1] was 0.0879; in [6], 0.388; in assay [7] it was -0.248; with Torsin-1A (Homo sapiens) [8] it was -0.0715; with Torsin-1A (Homo sapiens) [9], 0.656; in assay [10], 0.719. In assay [12], this molecule came in with a composite z-score of -0.144. Moreover, the z-score was -0.792 (inactive) in assay [2]; 0.338 (inactive) in [3]; 0.286 (inactive) in assay [4]; 1.23 (inactive) in assay [5]; -0.455 (inactive) in assay [11]; 14.2 (active) in assay [13]. For the same molecule, the z-score in assay [14] was 4.68 (inactive); in assay [15], -0.261 (inactive); in assay [16], 0.688 (inactive); in [17] it was -0.058; in [18] it was 0.0978 (inactive); in assay [19], -0.136 (inactive). In [20], the z-score was -0.234.
